PubChem BioAssay (NCATS)
Records with an inconclusive call do not appear. Calls of active or inactive are those of the source. Calls come from the whole dose curve; as a rule, active = well fitted cell-killing curve with a large enough effect; inconclusive = small, poorly fitted or top-dose-only effect, or effect the other way; inactive = no such curve, though single readings can be large or run the other way.

Test: Quantitative High-Throughput drug screen in 47 multiple myeloma cell lines against the NCATS MIPE library collection: MOLP8_DSMZ cell viability assay (AID 1918977); note: nearly all actives have a fitted effect of over 45% in size
Settings: MOLP8 myeloma viability, CellTiter-Glo ATP luminescence, 48 h; series mostly up to 45.8 µM
Excerpt: PI: Beverly A. Mock Ph.D.
Laboratory of Cancer Biology and Genetics,
Center for Cancer Research, National Cancer Institute,
National Institute of Health, Bethesda, Maryland
Drug resistance and disease progression are common in multiple myeloma (MM) patients, underscoring the need for new therapeutic combinations. […] We hypothesized that effective combinations would reduce MYC expression and enhance p16 activity. […] These preclinical data identify potentially useful drug combinations for evaluation in drug-resistant MM and reveal potential mechanisms of combined drug sensitivity.
Described herein is the primary MIPE qHTS used to cherrypick compounds. Validated compounds were then further tested for potential synergistic activiy.
[1] Peat TJ, Gaikwad SM, Dubois W, Gyabaah-Kessie N, Zhang S, Gorjifard S, Phyo Z, Andres M, Hughitt VK, Simpson RM, Miller MA, Girvin AT, Taylor A, Williams D, D'Antonio N, Zhang Y, Rajagopalan A, Flietner E, Wilson K, Zhang X, Shinn P, Klumpp-Thomas C, McKnight C, Itkin Z, Chen L, Kazandijian D, Zhang J, Michalowski AM, Simmons JK, Keats J, Thomas CJ, Mock BA. Drug combinations identified by high-throughput screening promote cell cycle transition and upregulate Smad pathways in myeloma. Cancer Lett. 2023 Aug 1;568:216284. doi: 10.1016/j.canlet.2023.216284. Epub 2023 Jun 24. PMID: 37356470; PMCID: PMC10408729.
SEQUENCE No. (e.g., 1, 2, 3, etc.); […] (e.g., Cells, Incubation, Reagent, etc.); VALUE and DESCRIPTION.
1; Cells; 5 uL; white, solid bottom 1536-well Greiner assay plate.
2; Compounds; 23 nL; Kalypsis pin tool (Wako USA) equipped with a 1536-well pin head to transfer to the assay plates.
3; Incubation; 48 hours; 37C incubation.
4; Reagent;5uL; CellTiter Glo (Promega).
5; Detector; 425V; Luminescence; Viewlux PerkinElmer.
NOTES (numbers refer to Sequence numbers above)
1. The cell-based screening methods employed in this study were like those previously published. Briefly, the corresponding myeloma cell lines were screened in 1,536-well plates with 500 cells, 5-uL per well for inhibition of cell viability (assessed by measuring ATP levels with CellTiterGlo).
2. NCATS MIPE 4.0 library of approved and investigational drugs were added using the Kalypsis pin tool. Wells treated with DMSO only for 100% viability and media only for 0% viability were used as controls.
3. The assay plates were covered and incubated for 48 hours in a 37C, 5% CO2 incubator with controlled humidity.
4. After 48 hours, CellTilter-GloTM luminescent substrate mix (Promega) reagent was added to the assay plate and plates we incubated for 5 min at room temperature.
5. Signal was measured as median relative luminescence units on a ViewLux (PerkinElmer) multiplate reader.
[1] Heske CM, Davis MI, Baumgart JT, Wilson K, Gormally MV, Chen L, Zhang X, Ceribelli M, Duveau DY, Guha R, Ferrer M, Arnaldez FI, Ji J, Tran HL, Zhang Y, Mendoza A, Helman LJ, Thomas CJ. Matrix Screen Identifies Synergistic Combination of PARP Inhibitors and Nicotinamide Phosphoribosyltransferase (NAMPT) Inhibitors in Ewing Sarcoma. Clin Cancer Res. 2017 Dec 1;23(23):7301-7311. doi: 10.1158/1078-0432.CCR-17-1121. Epub 2017 Sep 12. PMID: 28899971; PMCID: PMC6636827.
Potency is the fitted concentration of half-maximal effect.

Question: With `C[C@@]12O[C@@H](C[C@]1(O)CO)n1c3ccccc3c3c4c(c5c6ccccc6n2c5c31)CNC4=O` as the compound, how does the Potency read?
Answer: 0.209 µM (active)

Question: With `O=C(c1cncc(Br)c1)N1CCC(N2CCCC2)CC1` as the compound, how does the Potency read?
Answer: inactive

Question: With `O=C(C=Cc1cccnc1)NCCCCC1CCN(C(=O)c2ccccc2)CC1` as the compound, how does the Potency read?
Answer: inactive

Question: Which Potency does the source give for `CCOc1cc2ncc(C#N)c(Nc3ccc(F)c(Cl)c3)c2cc1NC(=O)C=CCN(C)C` here?
Answer: 20.9 µM (active)

Question: Which Potency does the source give for `O=c1c2ccccc2nc2n1CCc1c-2[nH]c2ccccc12` here?
Answer: inactive

Question: With `NC(=O)c1c(OCc2c(F)cc(Br)cc2F)nsc1NC(=O)NCCCCN1CCCC1` as the compound, how does the Potency read?
Answer: 26.4 µM (active)

Question: With `O=C(Nc1ncc(-c2cc(C(F)F)nn2-c2c(Cl)cccc2Cl)s1)C1CC1` as the compound, how does the Potency read?
Answer: 2.09 µM (active)

Question: With `COC(=O)[C@]12CCC(C)(C)C[C@@H]1[C@@H]1C(=O)C=C3[C@@]4(C)C=C(C#N)C(=O)C(C)(C)[C@@H]4CC[C@@]3(C)[C@]1(C)CC2` as the compound, how does the Potency read?
Answer: 0.209 µM (active)

Question: With `Nc1ccccc1NC(=O)c1ccc(CNC(=O)OCc2cccnc2)cc1` as the compound, how does the Potency read?
Answer: 1.48 µM (active)

Question: For `O=C(C=Cc1cccc(S(=O)(=O)Nc2ccccc2)c1)NO`, which Potency is on record?
Answer: 2.41 µM (active)

Question: For `Cc1cc(Nc2cc(NC(=O)c3c(Cl)cccc3Cl)ccn2)nc(N)n1`, which Potency is on record?
Answer: 23.5 µM (active)

Question: For `CC=C1NC(=O)[C@H]2CSSCCC=C[C@H](CC(=O)N[C@H](C(C)C)C(=O)N2)OC(=O)[C@H](C(C)C)NC1=O`, which Potency is on record?
Answer: 0.0132 µM (active)

Question: With `CCn1nnc2c(N3CCOCC3)nc(-c3ccc(NC(=O)Nc4ccc(C(=O)N5CCN(C)CC5)cc4)cc3)nc21` as the compound, how does the Potency read?
Answer: 0.0037 µM (active)

Question: For `COc1c(OCCCN2CCOCC2)ccc2c3n(c(=NC(=O)c4cnc(N)nc4)nc12)CCN3`, which Potency is on record?
Answer: 0.0288 µM (active)

Question: With `CN1CCN(Cc2ccc(NC(=O)Nc3ccc(Oc4cc(NC(=O)C5CC5)ncn4)cc3)cc2C(F)(F)F)CC1` as the compound, how does the Potency read?
Answer: 0.332 µM (active)

Question: For `COc1ccc(CC2SC(=O)NC2=O)cc1C(=O)NCc1ccc(C(F)(F)F)cc1` (stereo not given), which Potency is on record?
Answer: inactive

Question: For `Cc1cc(Nc2cc(CN3CCOCC3)c3nc(C)c(Cc4ccc(Cl)cc4F)n3n2)n[nH]1`, which Potency is on record?
Answer: 20.9 µM (active)

Question: With `Fc1cc(-c2cccc3ncc(-c4cnn(C5CCNCC5)c4)nc23)cc(F)c1CN1CCOCC1` as the compound, how does the Potency read?
Answer: 18.7 µM (active)

Question: Which Potency does the source give for `Cc1ccc(NC(=O)C2(c3ccc4c(c3)OC(F)(F)O4)CC2)nc1-c1cccc(C(=O)O)c1` here?
Answer: 0.0209 µM (active)

Question: For `CC(C)c1cnn2c(NCc3ccccc3)cc(N[C@@H](CO)[C@H](O)CO)nc12`, which Potency is on record?
Answer: 0.166 µM (active)

Question: Which Potency does the source give for `O=C(CCCCCCC(=O)Nc1ccc([C@H]2O[C@@H](CSc3nc(-c4ccccc4)c(-c4ccccc4)o3)C[C@@H](c3ccc(CO)cc3)O2)cc1)NO` here?
Answer: 14.8 µM (active)

Question: Which Potency does the source give for `N#CCNC(=O)c1ccc(-c2ccnc(Nc3ccc(N4CCOCC4)cc3)n2)cc1` here?
Answer: 11.8 µM (active)

Question: Which Potency does the source give for `Cc1cc(Nc2ncnc3ccc(-c4ccc(CNCCS(C)(=O)=O)o4)cc23)ccc1Oc1ccn2ncnc2c1` here?
Answer: 20.9 µM (active)

Question: Which Potency does the source give for `COc1ccc(OC)c(-c2nnc3ccc(-c4ccc(OC)c(O[C@@H]5CCOC5)c4)nn23)c1` here?
Answer: 9.35 µM (active)

Question: For `CCS(=O)(=O)c1cccc(-c2cc(C(=O)NC3CCN(C)CC3)c(C)c3[nH]c4ncc(C)cc4c23)c1`, which Potency is on record?
Answer: 1.05 µM (active)

Question: With `COc1cc(=C2C=c3ccccc3=N2)[nH]c1=Cc1[nH]c(C)cc1C` as the compound, how does the Potency read?
Answer: 0.469 µM (active)

Question: Which Potency does the source give for `Cc1ccc(-c2ncn(-c3ccc(Nc4nccc(-c5cccc(N6CCOCC6)c5)n4)cc3)n2)cn1` here?
Answer: 0.0935 µM (active)

Question: Which Potency does the source give for `Cc1[nH]nc2ccc(-c3cncc(OC[C@@H](N)Cc4ccccc4)c3)cc12` here?
Answer: 0.526 µM (active)

Question: Which Potency does the source give for `CN(C)CC=CC(=O)Nc1cc2c(Nc3ccc(F)c(Cl)c3)ncnc2cc1O[C@H]1CCOC1` here?
Answer: 18.7 µM (active)

Question: For `Nc1ccn([C@@H]2CS[C@H](CO)O2)c(=O)n1`, which Potency is on record?
Answer: inactive

Question: For `Cc1cc(CN2CCN(c3c(Br)cnc4nc(-c5ccc(N6CCN(C)CC6)cc5)[nH]c34)CC2)no1`, which Potency is on record?
Answer: 7.43 µM (active)

Question: With `CN1CCC(CNc2ccc3ncc(-c4cccc(OC(F)(F)F)c4)n3n2)CC1` as the compound, how does the Potency read?
Answer: 18.7 µM (active)

Question: For `Cc1ccc(C(N)=O)cc1Nc1nccc(-c2cn(C(C)C)c3cnccc23)n1`, which Potency is on record?
Answer: 4.69 µM (active)

Question: With `O=C(Nc1cc(C(F)(F)F)cc(C(F)(F)F)c1)c1cc(Cl)ccc1O` as the compound, how does the Potency read?
Answer: 1.48 µM (active)

Question: With `COc1cc2c(cc1-c1c(C)noc1C)ncc1[nH]c(=O)n([C@H](C)c3ccccn3)c12` as the compound, how does the Potency read?
Answer: 0.296 µM (active)

Question: For `COc1ccc(F)c(F)c1C(=O)c1cnc(NC2CCN(S(C)(=O)=O)CC2)nc1N`, which Potency is on record?
Answer: 1.32 µM (active)

Question: Which Potency does the source give for `CC[C@@H]1C(=O)N(C)c2cnc(Nc3ccc(C(=O)NC4CCN(C)CC4)cc3OC)nc2N1C1CCCC1` here?
Answer: 4.69 µM (active)

Question: For `CCC1=C[C@@H]2CN(C1)Cc1c([nH]c3ccccc13)[C@@](C(=O)OC)(c1cc3c(cc1OC)N(C)[C@@H]1[C@@](O)(C(=O)OC)[C@H](OC(C)=O)[C@]4(CC)C=CCN5CC[C@]31[C@@H]54)C2`, which Potency is on record?
Answer: 0.0332 µM (active)

Question: Which Potency does the source give for `CN[C@H]1CCc2cc(OC)c(OC)c(OC)c2-c2ccc(OC)c(=O)cc21` here?
Answer: 0.0235 µM (active)

Question: For `O=C(c1ccc(Nc2nccc(-c3cc4ccccc4s3)n2)cc1)N1CCC(N2CCCC2)CC1`, which Potency is on record?
Answer: 13.2 µM (active)
